Bioassay records as filed in PubChem BioAssay.
Hits are enriched below; roughly 11% of the tested compounds scored in any of these assays.
PNC assembly inh = High Content Assay for Compounds that inhibit the Assembly of the Perinucleolar Compartment; PC3M PTB-GFP, PNC prevalence imaging, 16 h; active compounds read low; activity change (PNC), negative = inhibition, % at 10 µM; 140,000 tested, 3.1% active; AID 2417, 2010;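 active = readout at or below -70, meaning at least 70% loss of cells showing the perinucleolar compartment, a nuclear body marking cancer cells; inconclusive = readout between -30 and a set limit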;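 also: plate controls were DMSO wells for no effect and camptothecin positive control wells for full effect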
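Compounds are pinned in duplicate onto adhered PC3M cells stably expressing GFP-tagged PTB and incubated 16 h at 37 C. Cells are then fixed, nuclei stained with Hoechst, and PNC-positive cells counted.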
HTT aggregate = qHTS Multiplex Assay to Identify Dual Action Probes in a Cell Model of Huntington: Aggregate Formation (GFP); PC12 HttQ103-GFP aggregates, Acumen cytometry, 40 h; Potency, µM (series often up to 46.1 µM), without a hit: at the highest dose activity change, negative = inhibition, usual class: inhibitors; 220,000 tested, 1.1% active; also: potency is read from the fitted curve at half-maximal effect; % is scaled to controls: 0 for no effect and ±100 for the full control effect; nearly all actives have a fitted effect of over 60% in size
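Inducible Q103 Huntingtin exon 1–GFP PC12 line, 1500 cells/well in phenol red free DMEM with 5% equine and 5% calf serum. Tebufenozide 100 nM induced expression; compounds titrated; aggregates quantified by cytometry.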
ALDH1A1 block = qHTS Assay for Inhibitors of Aldehyde Dehydrogenase 1 (ALDH1A1); Aldehyde dehydrogenase 1A1 (Homo sapiens), P00352; Purified ALDH1A1, NADH fluorescence, propionaldehyde substrate; Potency, µM (highest dose often 75.3 µM), inactives show at the highest dose activity, negative = inhibition, actives largely listed as inhibitors; 220,000 tested, 7.3% active; AID 1030, 2008; active = well fitted inhibition curve with a large enough effect, not every such curve was filed as active; inconclusive = small, poorly fitted or top-dose-only effect, or another doubt; inactive = no such curve, though single readings can be large or run the other way;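 also: potency is read from the fitted curve at half-maximal effect; plate controls were no enzyme wells and a reference inhibitor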
HPGD inh = qHTS Assay for Inhibitors of HPGD (15-Hydroxyprostaglandin Dehydrogenase). purified HPGD, NADH fluorescence kinetic, PGE2 substrate. Potency, µM, for the others: at the highest dose activity change, negative = inhibition, most hits filed as inhibitors. 150,000 tested, 4.3% active; active = well fitted inhibition curve with a large enough effect, not every such curve was filed as active; inconclusive = small, poorly fitted or top-dose-only effect, or another doubt; inactive = no such curve, though single readings can be large or run the other way; also: potency is read from the fitted curve at half-maximal effect; % is scaled to controls: 0 for no effect and ±100 for the full control effect
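NADH formation kinetics: reaction with 30 uM PGE2 and 1 mM NAD+ (final), 20 nM enzyme, Tris-HCl pH 8 with Tween 20, after 15 min compound preincubation at room temperature. Fluorescence change, last versus first of five reads.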
CBFb-RUNX1 inh = qHTS Assay for Compounds Blocking the Interaction Between CBF-beta and RUNX1 for the Treatment of Acute Myeloid Leukemia. Runt-related transcription factor 1 (Homo sapiens) + Core-binding factor subunit beta …. AlphaScreen CBFb-His/RUNX1-biotin binding, biochemical. Potency, µM (titrated, usually from 59.8 µM), inactives show top-dose activity, negative = inhibition, usual class: inhibitors. 230,000 tested, under 10 active. AID 1477, 2009; also: % of control where 0% means no effect
Target sequence (Q01196 whole entry, looked up): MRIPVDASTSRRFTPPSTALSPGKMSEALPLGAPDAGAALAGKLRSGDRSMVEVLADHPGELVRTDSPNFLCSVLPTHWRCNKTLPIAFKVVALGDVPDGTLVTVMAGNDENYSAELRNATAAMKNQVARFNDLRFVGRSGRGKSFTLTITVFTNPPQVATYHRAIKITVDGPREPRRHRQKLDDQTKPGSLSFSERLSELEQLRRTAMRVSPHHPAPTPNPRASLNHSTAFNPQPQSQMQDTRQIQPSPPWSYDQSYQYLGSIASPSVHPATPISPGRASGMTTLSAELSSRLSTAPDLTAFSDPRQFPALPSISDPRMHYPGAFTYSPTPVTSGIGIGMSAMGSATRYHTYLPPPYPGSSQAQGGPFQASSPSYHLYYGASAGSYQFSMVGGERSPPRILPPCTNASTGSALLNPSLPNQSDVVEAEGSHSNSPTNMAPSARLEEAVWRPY
Target sequence (Q13951 whole entry, looked up): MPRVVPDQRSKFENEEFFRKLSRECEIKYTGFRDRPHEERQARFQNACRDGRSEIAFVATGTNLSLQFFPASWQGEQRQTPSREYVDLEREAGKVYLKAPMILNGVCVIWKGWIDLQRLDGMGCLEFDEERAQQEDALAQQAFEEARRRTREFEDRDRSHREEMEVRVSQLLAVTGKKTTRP
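Interaction loss through any mechanism counts as activity. Pre-formed complex of His-CBF-beta and biotin-RUNX1 (30 nM apiece) is incubated with compound 15 min, then with 50 ng nickel and 50 ng streptavidin beads for 90 min before AlphaScreen detection.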
HTT cytoprotect = qHTS Multiplex Assay to Identify Dual Action Probes in a Cell Model of Huntington: Cytoprotection (ATP). PC12 HTT-Q103 induced, cytoprotection, ATP luminescence, 40 h. Potency, µM (top dose mostly 56.4 µM), inactives show cytoprotection (ATP increase), actives largely listed as activators. 230,000 tested, 0.14% active; also: potency is read from the fitted curve at half-maximal effect; % of control where 0% means no effect; nearly all actives have a fitted effect of over 45% in size
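Readout: ATPlite luminescence (ATP level). Model: stable PC12, inducible Htt exon1 Q103-GFP. Inducer: tebufenozide, 100 nM final. Compounds: dose series. No G418 in medium.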
Numbers without * were called inactive; ? = inconclusive; . = not tested or not shown; ! = a repeat was not active; [ ] = another dose, or the depositor's remark. Unless noted, calls follow the shape of the dose curve; as a rule, active = well fitted curve in the direction sought with a large enough effect; inconclusive = small, poorly fitted or top-dose-only effect, or another doubt; inactive = no such curve, though single readings can be large; an effect the other way counts as inactive or inconclusive.

SMILES	PNC assembly inh	HTT aggregate	ALDH1A1 block	HPGD inh	CBFb-RUNX1 inh	HTT cytoprotect
CN1CCN(c2ncc3nc(-c4cccs4)c(=O)n(C[C@H]4CCCO4)c3n2)CC1	.	.	?	?	.	2%
NC(=O)c1ccc(SCC(=O)NC2CCCCC2)c([N+](=O)[O-])c1	.	0%	3%	.	6%	-24%
CCc1ccc(NC(=O)Cn2c3[n+](c4c(F)c(F)ccc42)CCCCC3)cc1	.	-13%	10µM*	.	-3%	4%[10 µM]
COc1cccc(/C=N/Nc2ncnc(Cl)c2N)c1O	?	?	3%	-10%	.	-86%[10 µM]
CCc1oc2ccccc2c1C(=O)c1cc(Br)c(O)c(Br)c1	26	-19%	-9%[13.5 µM]	18µM*!	-8%	-1%[10 µM]
Cc1csc(NC(=O)CSc2nncc(=O)n2N)n1	.	18%	8%	.	-7%	14%[10 µM]
O=C(NCc1ccc(F)cc1)c1ccc(CS(=O)(=O)Cc2ccc(F)cc2)o1	17	-21%	0%	-1%	3%	-8%
CCOC(=O)C1CCCN(c2c(N3CCc4ccccc4C3)c(=O)c2=O)C1 (configuration not stated)	-24	-4%	?	28µM*	-3%	-9%
COc1ccccc1N=C1SC(C(=O)Nc2ccc(F)cc2)CC(=O)N1C (configuration not stated)	-100*	-5%	8%	-6%	1%	-2%[10 µM]
COc1cc2c(cc1OC)CN(CC(=O)Nc1cccc(C)c1)CC2	162	-8%	-1%	-6%	-14%	3%[0.074 µM]
CC[C@H]1C2=C3C(CC[C@H]4C(OCc5ccc(F)cc5C(F)(F)F)OC[C@](C)([C@@H]34)N(C(=O)OC(C)(C)C)C2)C(COC(C)=O)C1COC(C)=O (some centres not stated)	.	.	-15%	-15%	1%	14%
COc1cccc(-c2cc(C(=O)Nc3nc4ccccc4s3)c3ccccc3n2)c1	-115*	-16%	?	?	-8%	-30%
CN1C(=O)C(O)(CC(=O)c2ccc(F)cc2)c2cc(Br)ccc21 (configuration not stated)	3	0%	16%	?	17%	-3%[10 µM]
Nc1nonc1C(=O)N/N=C/c1ccc(-c2ccc(Cl)c(C(=O)O)c2)o1	.	19%	4µM*	.	-23%	11%
Cc1cccc2sc(N(CCCN(C)C)C(=O)c3nc4ccccc4s3)nc12	-118*	-3%	?	?	3%	.
COc1ccc(-n2c(=O)cnc3cnc(Oc4ccccc4)nc32)cc1	.	.	?	-5%	.	-21%
Cc1nn(CC(=O)Nc2ccc(C(=O)N3CCCCC3)cc2)c(=O)c2ccccc12	-17	1%	13µM*	1.1µM*	6%	-11%[10 µM]
O=c1[nH]c(=O)n([C@@H]2C[C@H](O)[C@H](CO)O2)cc1C(F)(F)F	.	.	5%[20.9 µM]	-8%	2%[21.7 µM]	-32%[40.3 µM]
O=C(NCc1ccccc1)c1ncn[nH]1	.	-15%[9.22 µM]	.	.	4%	-9%[10 µM]
CCCN1C(=O)c2cc(C(=O)O)ccc2C1O (configuration not stated)	?	-3%	-11%	-13%	8%	0%[10 µM]
Cc1nc2sccn2c1P(c1c(C)nc2sccn12)c1c(C)nc2sccn12	-80*	-12%[9.22 µM]	10%	4%	1%	5%[10 µM]
O=C(CCCCCNC(=O)c1ccccc1)C[N+](=O)[O-]	.	?	2.2µM*	.	1%	-5%
O=C(O)c1cc(C(=O)O)nc(C(=O)O)c1	.	.	-4%[13.5 µM]	-10%	.	0%[10 µM]
COc1ccc(CCc2nnc(CCC(=O)N(C)Cc3ccncc3C)o2)cc1	.	7%[9.22 µM]	?	.	4%	17%[10 µM]
C#C[C@@]1(O)CCC2C3CCc4cc(O)ccc4C3CC[C@@]21C (some centres not stated)	.	.	14%	-2%	-4%	-39%
SMILES	PNC assembly inh	HTT aggregate	ALDH1A1 block	HPGD inh	CBFb-RUNX1 inh	HTT cytoprotect
O=C(O)c1cc(-c2ccc(O)cc2)on1	.	-6%[9.22 µM]	?	.	-6%	4%[10 µM]
CC1(C)Cc2c(sc(NC(=S)NC(=O)c3ccccc3)c2C(=O)O)CO1	.	8%[9.22 µM]	22µM*	.	-4%	10%[10 µM]
CCC[C@H]1C[C@H](C(=O)N[C@H]([C@@H]2O[C@H](SC)[C@@H](O)[C@H](O)[C@@H]2O)[C@H](C)O)N(C)C1	.	.	2%[20.9 µM]	5%	-12%[21.7 µM]	-1%[40.3 µM]
N#CC(C#N)=NNc1ccc(S(=O)(=O)N2CCCCC2)cc1	?	20µM*	?	32µM*	.	1%[10 µM]
COc1ccc(C)cc1-n1nnnc1SCc1cn2ccsc2n1	26	-6%	14µM*	-1%	-3%	-31%
O=C(COC(=O)c1ccccc1NC(=O)c1ccccc1)c1ccc([N+](=O)[O-])cc1	3	28%	8.9µM*	-13%	-14%	2%[10 µM]
O=C(NCc1ccccc1)C(c1ccccc1)N(Cc1ccc2c(c1)OCO2)C(=O)Cc1cccs1 (configuration not stated)	-108*	-9%	?	-13%	2%	-40%[10 µM]
O=c1c(-c2cccs2)nc2cnc(Oc3cccc(Cl)c3)nc2n1C[C@H]1CCCO1	.	.	?	?	.	16%
O[C@@H](c1cc(-c2ccc(Cl)cc2)nc2ccccc12)[C@@H]1CCCCN1	.	.	.	.	.	11%[10 µM]
CCN(CC)C(=S)SCC(=O)c1ccc(Br)cc1	24	-1%	8.9µM*	?	-11%	.
COc1ccccc1NC(=O)CN1CCN(CC(=O)Nc2ccc3c(c2)OCO3)CC1	17	7%	11µM*	-13%	4%	-7%
CC1CCN(c2ccccc2NC(=S)NC(=O)C(C)(C)C)CC1	.	0%	1.3µM*	.	3%	.
c1ccc(Cc2nnc3sc(-c4ccncc4)nn23)cc1	?	?	7.9µM*	11µM*	5%	-6%[0.074 µM]
O=c1c(-c2cccs2)nc2cncnc2n1Cc1ccccc1	.	.	?	.	.	-1%
CCOc1ccc(N2C(=O)CC(SCc3nc4ccccc4[nH]3)C2=O)cc1 (configuration not stated)	.	-11%[9.22 µM]	4.5µM*	.	19%	16%[10 µM]
CCOC(=O)c1c(NC(=O)Cn2cnc([N+](=O)[O-])n2)sc2c1CCCC2	30	?	?	-17%	-10%	21%[10 µM]
Cn1sc(NC(=O)c2ccc(Cl)cc2)nc1=O	-8	?	22µM*	?	1%	-78%
